Assay results: PubChem BioAssay (NCATS)
Several values for one entry are separate records, joined by “and”; a condition that tells them apart may be missing. Equal entries are not always repeated. Results filed as inconclusive are left out. Activity calls are given as the source filed them. Unless noted, calls follow the shape of the full dose curve.

Key:
[1] = target: Glucocorticoid receptor (Homo sapiens) (UniProt P04150); assay: qHTS assay for small molecule agonists of glucocorticoid receptor signaling (AID 588532; active = well fitted curve in the direction sought with a large enough effect in the signal ratio, with a control signal flat; the % refers to the signal ratio;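 also: 100% = dexamethasone at 0.1 µM and 0% = DMSO only wells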); conditions: HeLa MMTV-bla, beta-lactamase ratio, agonist, 18 h; activation: stronger effect = higher value, percent of dexamethasone control, DMSO zero
Sequence of Glucocorticoid receptor (Homo sapiens) (P04150 whole entry, looked up): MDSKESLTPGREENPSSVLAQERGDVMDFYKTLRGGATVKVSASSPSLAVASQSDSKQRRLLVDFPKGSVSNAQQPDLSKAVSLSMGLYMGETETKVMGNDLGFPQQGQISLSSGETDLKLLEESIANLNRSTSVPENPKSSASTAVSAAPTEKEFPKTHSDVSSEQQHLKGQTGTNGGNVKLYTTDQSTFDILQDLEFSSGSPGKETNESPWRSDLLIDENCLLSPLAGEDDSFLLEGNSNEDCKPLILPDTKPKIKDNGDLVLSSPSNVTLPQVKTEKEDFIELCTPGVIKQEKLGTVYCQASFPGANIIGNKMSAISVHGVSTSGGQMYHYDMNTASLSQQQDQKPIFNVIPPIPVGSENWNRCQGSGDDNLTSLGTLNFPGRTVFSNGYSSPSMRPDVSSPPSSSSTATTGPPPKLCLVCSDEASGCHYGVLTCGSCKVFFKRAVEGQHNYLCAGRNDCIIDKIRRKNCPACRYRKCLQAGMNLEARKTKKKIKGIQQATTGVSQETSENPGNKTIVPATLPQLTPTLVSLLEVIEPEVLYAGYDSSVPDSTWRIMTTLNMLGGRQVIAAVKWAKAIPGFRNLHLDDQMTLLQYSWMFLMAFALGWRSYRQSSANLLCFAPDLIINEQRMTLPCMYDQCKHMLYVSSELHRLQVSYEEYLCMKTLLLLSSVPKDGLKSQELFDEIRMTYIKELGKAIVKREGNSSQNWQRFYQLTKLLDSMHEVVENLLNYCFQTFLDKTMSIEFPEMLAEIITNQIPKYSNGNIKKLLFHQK
Procedure, shortened: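 Using MMTV-bla HeLa cells in medium with 1% stripped FBS and 25 mM HEPES, compounds were titrated and incubated overnight-length (18 h). Beta-lactamase cleavage of CCF4 was quantified by dual-emission fluorescence.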

[2] = target: Glucocorticoid receptor (Homo sapiens) (UniProt P04150); assay: qHTS assay for small molecule antagonists of glucocorticoid receptor signaling (AID 588533; active = well fitted inhibition curve with a large enough effect in the signal ratio, with a control signal flat, not every such curve was filed as active; the % refers to the signal ratio;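 also: cells stimulated with 2 nM dexamethasone as agonist; % is scaled to controls: 0 for no effect and ±100 for the full control effect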)
Procedure, shortened: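 Antagonist-mode qHTS: compound titrations added to GRE-bla HeLa cells, then dexamethasone 2 nM final; 18 h, 37 C. CCF4 FRET fluorescence normalized to dexamethasone and DMSO; IC50 from Hill fit.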

[3] = qHTS assay for small molecule antagonists of peroxisome proliferator-activated receptor delta signaling (AID 588535; active = well fitted inhibition curve with a large enough effect in the signal ratio, with a control signal flat, not every such curve was filed as active; the % refers to the signal ratio;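 as to max response: cells co-treated with a PPAR-delta agonist as stimulator during compound exposure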); conditions: HEK293T PPARd-UAS-bla, beta-lactamase FRET ratio, 18 h; 460 nm channel
Procedure, shortened: (§1)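 Cell-based beta-lactamase assay in antagonist mode: 4000 HEK293T PPAR-delta-UAS-bla cells per well, 5 hr preincubation then 18 hr compound incubation at 37 C. IC50 obtained by Hill equation fitting.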

[4] = target: Peroxisome proliferator-activated receptor delta (Homo sapiens) (UniProt Q03181); assay: as above
Sequence of Peroxisome proliferator-activated receptor delta (Homo sapiens) (Q03181 whole entry, looked up): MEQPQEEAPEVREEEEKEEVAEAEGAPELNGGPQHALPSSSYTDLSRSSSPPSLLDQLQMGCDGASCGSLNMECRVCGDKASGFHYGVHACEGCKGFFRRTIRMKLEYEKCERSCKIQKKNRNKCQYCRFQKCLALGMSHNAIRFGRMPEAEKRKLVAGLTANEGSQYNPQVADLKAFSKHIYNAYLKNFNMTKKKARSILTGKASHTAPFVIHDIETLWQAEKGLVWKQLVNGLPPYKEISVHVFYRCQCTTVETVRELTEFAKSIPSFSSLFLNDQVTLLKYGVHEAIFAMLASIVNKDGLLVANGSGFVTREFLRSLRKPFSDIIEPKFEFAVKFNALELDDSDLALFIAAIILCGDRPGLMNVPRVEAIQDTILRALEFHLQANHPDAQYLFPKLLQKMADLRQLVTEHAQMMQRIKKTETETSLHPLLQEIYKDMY
Procedure, shortened: as §1

[5] = target: Peroxisome proliferator-activated receptor gamma (Homo sapiens) (UniProt P37231); assay: qHTS assay for small molecule agonists of peroxisome proliferator-activated receptor gamma signaling (AID 588536; active = well fitted curve in the direction sought with a large enough effect in the signal ratio, with a control signal flat, not every such curve was filed as active; the % refers to the signal ratio;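 also: 0% = DMSO basal wells and 100% = rosiglitazone at 2 µM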)
Sequence of Peroxisome proliferator-activated receptor gamma (Homo sapiens) (P37231 whole entry, looked up): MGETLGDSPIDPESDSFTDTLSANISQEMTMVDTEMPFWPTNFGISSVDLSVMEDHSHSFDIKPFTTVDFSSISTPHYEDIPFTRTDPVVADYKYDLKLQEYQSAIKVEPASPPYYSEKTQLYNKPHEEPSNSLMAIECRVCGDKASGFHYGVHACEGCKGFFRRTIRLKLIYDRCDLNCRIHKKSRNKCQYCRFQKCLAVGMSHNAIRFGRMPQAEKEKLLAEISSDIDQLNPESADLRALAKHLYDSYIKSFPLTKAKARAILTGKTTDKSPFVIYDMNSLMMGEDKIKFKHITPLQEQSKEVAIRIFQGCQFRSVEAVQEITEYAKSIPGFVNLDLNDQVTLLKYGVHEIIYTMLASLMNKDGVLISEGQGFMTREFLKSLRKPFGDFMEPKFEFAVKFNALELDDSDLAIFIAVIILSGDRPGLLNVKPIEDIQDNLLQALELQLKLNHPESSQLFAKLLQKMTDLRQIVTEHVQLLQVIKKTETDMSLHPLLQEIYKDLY
Procedure, shortened: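 PPAR-gamma-UAS-bla HEK293 cells in medium with 1% charcoal/dextran-treated FBS were exposed to compounds for 16 h at 37 C. Beta-lactamase activity was read with CCF4 substrate (405 nm excitation, 460/530 nm emission).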

[6] = target: Peroxisome proliferator-activated receptor gamma (Homo sapiens) (UniProt P37231); assay: qHTS assay for small molecule antagonists of peroxisome proliferator-activated receptor gamma signaling (AID 588537; active = well fitted inhibition curve with a large enough effect in the signal ratio, with a control signal flat, not every such curve was filed as active; the % refers to the signal ratio;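 also: reporter cells co-stimulated with 50 nM rosiglitazone agonist during compound treatment; % of control where 0% means no effect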)
Procedure, shortened: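 Inhibitors of agonist-stimulated UAS-bla reporter activity were sought in HEK293 cells; rosiglitazone (50 nM) defined full signal and DMSO baseline. Curves fitted to Hill model gave IC50 and efficacy.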

[7] = target: Vitamin D3 receptor (Homo sapiens) (UniProt P11473); assay: qHTS assay for small molecule antagonists of vitamin D receptor signaling (AID 588541);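 also: receptor activated by calcitriol during compound treatment; series mostly up to about 77 µM; % is scaled to controls: 0 for no effect and ±100 for the full control effect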
Sequence of Vitamin D3 receptor (Homo sapiens) (P11473 whole entry, looked up): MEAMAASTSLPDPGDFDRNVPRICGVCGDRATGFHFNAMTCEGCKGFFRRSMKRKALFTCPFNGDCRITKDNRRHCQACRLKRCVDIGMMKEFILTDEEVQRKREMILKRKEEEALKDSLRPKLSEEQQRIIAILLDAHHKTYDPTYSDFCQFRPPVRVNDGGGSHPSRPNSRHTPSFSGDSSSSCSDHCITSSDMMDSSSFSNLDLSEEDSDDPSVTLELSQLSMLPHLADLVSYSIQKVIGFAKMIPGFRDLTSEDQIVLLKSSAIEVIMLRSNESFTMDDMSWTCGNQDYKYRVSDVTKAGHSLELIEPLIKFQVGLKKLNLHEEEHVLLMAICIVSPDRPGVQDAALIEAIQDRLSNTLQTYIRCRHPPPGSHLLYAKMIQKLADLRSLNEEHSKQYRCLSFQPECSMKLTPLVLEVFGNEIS
Procedure, shortened: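 Antagonist-mode beta-lactamase reporter assay: HEK293T VDR-UAS-bla cells were exposed to titrated compound alongside 1-alpha,25-dihydroxyvitamin D3 at 3 nM final for 16 h. Values were normalized to the 50 nM agonist control and DMSO basal, with IC50 and efficacy from Hill equation fits.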

[8] = target: Vitamin D3 receptor (Homo sapiens) (UniProt P11473); assay: qHTS assay for small molecule agonists of vitamin D receptor signaling (AID 588543);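 also: 0% = DMSO basal and 100% = reference agonist control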
Procedure, shortened: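 Measured: β-lactamase reporter activity (CCF4, 405 nm excitation, 460/530 nm emission) in HEK293T VDR-UAS-bla cells after 16 h compound exposure at 37 °C. Normalization against 50 nM 1α,25-dihydroxyvitamin D3 and DMSO; Hill-fit EC50.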

[9] = qHTS assay for small molecule agonists of retinoid X receptor alpha signaling (AID 588544); conditions: HEK293T RXRa-UAS-bla, beta-lactamase reporter, 18 h; 530 nm emission;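 as to activation: 0% = DMSO basal wells and 100% = reference agonist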
[10] = target: Retinoic acid receptor RXR-alpha (Homo sapiens) (UniProt P19793); assay: as above
Sequence of Retinoic acid receptor RXR-alpha (Homo sapiens) (P19793 whole entry, looked up): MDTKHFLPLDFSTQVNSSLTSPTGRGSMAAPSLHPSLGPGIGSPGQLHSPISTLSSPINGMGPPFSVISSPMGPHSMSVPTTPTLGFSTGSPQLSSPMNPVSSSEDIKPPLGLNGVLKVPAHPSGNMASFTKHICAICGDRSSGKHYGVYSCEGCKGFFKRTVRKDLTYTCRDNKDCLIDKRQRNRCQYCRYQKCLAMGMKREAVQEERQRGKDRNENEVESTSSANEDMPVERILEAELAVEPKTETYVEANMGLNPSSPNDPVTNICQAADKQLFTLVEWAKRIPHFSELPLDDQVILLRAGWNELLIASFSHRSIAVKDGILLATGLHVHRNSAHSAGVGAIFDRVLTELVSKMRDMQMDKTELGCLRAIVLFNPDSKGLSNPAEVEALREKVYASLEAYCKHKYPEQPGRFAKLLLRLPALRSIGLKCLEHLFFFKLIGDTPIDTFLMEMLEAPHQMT

[11] = qHTS assay for small molecule antagonists of retinoid X receptor alpha signaling (AID 588546; active = well fitted inhibition curve with a large enough effect in the signal ratio, with a control signal flat, not every such curve was filed as active; the % refers to the signal ratio; also: potency is read from the fitted curve at half-maximal effect;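 as to max response: cells stimulated with 9-cis-retinoic acid as agonist; % is scaled to controls: 0 for no effect and ±100 for the full control effect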); conditions: HEK293T RXRa-UAS-bla, beta-lactamase ratio, antagonist mode; measured here: W530 green channel, cytotoxicity proxy
Procedure, shortened: (§2)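 Beta-lactamase reporter inhibition, read as CCF4 fluorescence ratio (ex 405, em 460/530 nm) after 2 h at RT. HEK293T UAS-bla cells, 2500/well, were stimulated with 9-cis-RA at 500 or 100 nM final alongside test compound for 18 h at 37 C.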

[12] = target: Retinoic acid receptor RXR-alpha (Homo sapiens) (UniProt P19793); assay: as above; conditions: HEK293T RXRa-UAS-bla, beta-lactamase ratio, antagonist mode
Procedure, shortened: as §2

[13] = target: Peroxisome proliferator-activated receptor alpha (Homo sapiens) (UniProt Q07869); assay: qHTS assay for small molecule agonists of the peroxisome proliferator-activated receptor alpha (PPARalpha) signaling pathway (AID 651778; active = well fitted curve in the direction sought with a large enough effect; an effect the other way counts as inactive or inconclusive; also: % of control where 0% means no effect); conditions: PathHunter PPARalpha complementation, chemiluminescence, 6 h; max response: stronger effect = higher value
Sequence of Peroxisome proliferator-activated receptor alpha (Homo sapiens) (Q07869 whole entry, looked up): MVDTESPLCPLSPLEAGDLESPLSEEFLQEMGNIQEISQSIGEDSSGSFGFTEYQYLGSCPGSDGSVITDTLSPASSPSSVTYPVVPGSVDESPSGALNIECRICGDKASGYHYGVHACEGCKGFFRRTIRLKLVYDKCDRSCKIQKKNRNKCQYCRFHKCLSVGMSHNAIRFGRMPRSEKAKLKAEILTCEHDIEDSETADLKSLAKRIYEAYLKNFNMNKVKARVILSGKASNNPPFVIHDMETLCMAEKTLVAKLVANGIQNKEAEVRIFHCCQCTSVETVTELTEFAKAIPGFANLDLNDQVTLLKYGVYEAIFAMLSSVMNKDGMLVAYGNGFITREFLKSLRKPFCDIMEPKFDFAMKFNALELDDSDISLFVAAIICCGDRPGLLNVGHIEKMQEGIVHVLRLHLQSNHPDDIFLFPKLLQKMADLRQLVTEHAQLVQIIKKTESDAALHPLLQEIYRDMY
Procedure, shortened: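 Chemiluminescence from complemented enzyme reported PPARalpha activation in cells after 6 hr of compound treatment at 37 C. The detection reagent was incubated for 60 min at room temperature, and compounds were scored as agonists.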

[14] = qHTS assay for small molecule agonists of the antioxidant response element (ARE) signaling pathway measured by Nrf2-dependant transcriptional activity (AID 720636; active = well fitted curve in the direction sought with a large enough effect in the repeat runs; an effect the other way counts as inactive or inconclusive;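 also: HepG2 cells with an ARE-driven luciferase reporter; % of control where 0% means no effect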)
Procedure, shortened: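 In HepG2 cells engineered with an Nrf2-responsive luciferase gene, ARE induction was quantified as luminescence after 16 hr compound treatment at 37 C.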

[15] = qHTS assay for small molecule agonists of the antioxidant response element (ARE) signaling pathway measured by Nrf2-dependant transcriptional activity - cell viability counter screen (AID 720653; active = well fitted curve in the direction sought with a large enough effect in the repeat runs; an effect the other way counts as inactive or inconclusive; also: % is scaled to controls: 0 for no effect and ±100 for the full control effect); conditions: ARE-bla HepG2 viability, CellTiter-Glo ATP luminescence, 16 h; max response: stronger effect = lower value
Procedure, shortened: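 Cytotoxicity counter screen: intracellular ATP quantified by CellTiter-Glo luminescence in the same ARE-bla HepG2 plates, after 16 h compound exposure and a 2 h beta-lactamase substrate step.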

[16] = qHTS assay for cell viability of HEK293 cells (AID 743288; active = well fitted curve in the direction sought with a large enough effect; an effect the other way counts as inactive or inconclusive; also: nearly all actives have a fitted effect of over 50% in size; also: potency is read from the fitted curve at half-maximal effect); conditions: ATP luminescence (CellTiter-Glo), 18 h; max response: stronger effect = lower value
Procedure, shortened: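 Luminescent ATP quantitation served as the viability read-out. Cells (parental HEK293, 2,000/well) received compounds after at least 5 h at 37 C and were exposed for 18 h before a 30 min room-temperature reagent step.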

[17] = qHTS assay for cell viability of the p53RE-bla HCT-116 cell line (AID 743292; active = well fitted curve in the direction sought with a large enough effect; an effect the other way counts as inactive or inconclusive; also: nearly all actives have a fitted effect of over 55% in size; also: potency is read from the fitted curve at half-maximal effect)
Procedure, shortened: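 Intracellular ATP of p53RE-bla HCT-116 cells measured by luciferase luminescence following 16 h compound incubation at 37 C; DMSO-only wells served as vehicle controls.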

[18] = target: Nuclear receptor subfamily 1 group I member 2 (Rattus norvegicus) (UniProt Q9R1A7); assay: qHTS assay for small molecule activators of the rat pregnane X receptor (rPXR) signaling pathway (AID 651751; call rule not given here; also: 0% is about no effect); conditions: rPXR reporter cells, luciferase (One-Glo), 24 h
Sequence of Nuclear receptor subfamily 1 group I member 2 (Rattus norvegicus) (Q9R1A7 whole entry, looked up): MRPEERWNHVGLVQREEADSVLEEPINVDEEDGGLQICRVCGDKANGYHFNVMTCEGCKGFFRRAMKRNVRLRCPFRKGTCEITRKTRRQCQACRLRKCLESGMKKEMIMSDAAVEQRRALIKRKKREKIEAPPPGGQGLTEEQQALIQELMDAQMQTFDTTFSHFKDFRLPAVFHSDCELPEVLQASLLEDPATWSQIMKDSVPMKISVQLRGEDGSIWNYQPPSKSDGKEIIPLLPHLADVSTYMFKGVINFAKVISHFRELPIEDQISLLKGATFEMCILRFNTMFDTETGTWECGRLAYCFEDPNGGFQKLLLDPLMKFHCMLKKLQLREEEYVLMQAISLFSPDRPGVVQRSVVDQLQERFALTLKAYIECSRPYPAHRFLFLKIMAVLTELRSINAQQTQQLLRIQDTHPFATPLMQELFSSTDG

[19] = qHTS assay for small molecule activators of the human pregnane X receptor (PXR) signaling pathway (AID 720659; call rule not given here; also: 0% is about no effect)
[20] = target: Bile acid receptor (Homo sapiens) (UniProt Q96RI1); assay: qHTS assay for small molecule agonists of farnesoid X receptor signaling (AID 588527); conditions: HEK293T FXR-UAS-bla, beta-lactamase ratio, 16 h; activation: stronger effect = higher value;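 also: series mostly up to about 77 µM; 0% = vehicle basal and 100% = reference agonist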
Sequence of Bile acid receptor (Homo sapiens) (Q96RI1 whole entry, looked up): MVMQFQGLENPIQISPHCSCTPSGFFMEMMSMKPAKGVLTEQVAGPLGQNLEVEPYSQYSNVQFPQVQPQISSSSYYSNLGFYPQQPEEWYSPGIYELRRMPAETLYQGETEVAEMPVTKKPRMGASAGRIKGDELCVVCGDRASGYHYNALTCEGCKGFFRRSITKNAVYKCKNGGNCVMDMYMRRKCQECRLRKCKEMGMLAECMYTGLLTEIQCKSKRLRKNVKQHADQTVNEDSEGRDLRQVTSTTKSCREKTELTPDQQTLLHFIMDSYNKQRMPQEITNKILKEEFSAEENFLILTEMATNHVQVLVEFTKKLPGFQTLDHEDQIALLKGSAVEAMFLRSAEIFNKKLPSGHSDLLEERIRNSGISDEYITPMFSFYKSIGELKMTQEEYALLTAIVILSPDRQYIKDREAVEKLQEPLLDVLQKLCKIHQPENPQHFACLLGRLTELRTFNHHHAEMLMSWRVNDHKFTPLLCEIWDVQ
Procedure, shortened: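 FXR-UAS-bla HEK293T, 10% dialyzed FBS; cpds up to 92 uM titration, 16 h 37 C; CCF4 dye 2 h RT; fluorescence. Normalized to chenodeoxycholic acid 100 uM (100%) and DMSO (0%); Hill fit gives EC50, efficacy.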

[21] = qHTS assay for environmental chemicals that activate the Aryl hydrocarbon Receptor (AhR) signaling pathway (AID 651777; active = well fitted curve in the direction sought with a large enough effect; an effect the other way counts as inactive or inconclusive; also: nearly all actives have a fitted effect of over 15% in size; also: potency is read from the fitted curve at half-maximal effect; as to activation: % of control where 0% means no effect); conditions: 1A2-DRE human hepatoma cells, luciferase, 24 h; activation: stronger effect = higher value
Procedure, shortened: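 Measured luciferase activity, read 30 min after One-Glo addition at room temperature, from human hepatoma cells bearing a dioxin response element–CYP1A2 promoter reporter and exposed to compound for 24 hr at 37 C.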

[22] = target: Thyroid hormone receptor beta (Homo sapiens) (UniProt P10828); assay: qHTS assay for small molecule agonists of thyroid hormone receptor beta signaling (AID 588545);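 also: 0% = DMSO only and 100% = 10 nM T3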
Sequence of Thyroid hormone receptor beta (Homo sapiens) (P10828 whole entry, looked up): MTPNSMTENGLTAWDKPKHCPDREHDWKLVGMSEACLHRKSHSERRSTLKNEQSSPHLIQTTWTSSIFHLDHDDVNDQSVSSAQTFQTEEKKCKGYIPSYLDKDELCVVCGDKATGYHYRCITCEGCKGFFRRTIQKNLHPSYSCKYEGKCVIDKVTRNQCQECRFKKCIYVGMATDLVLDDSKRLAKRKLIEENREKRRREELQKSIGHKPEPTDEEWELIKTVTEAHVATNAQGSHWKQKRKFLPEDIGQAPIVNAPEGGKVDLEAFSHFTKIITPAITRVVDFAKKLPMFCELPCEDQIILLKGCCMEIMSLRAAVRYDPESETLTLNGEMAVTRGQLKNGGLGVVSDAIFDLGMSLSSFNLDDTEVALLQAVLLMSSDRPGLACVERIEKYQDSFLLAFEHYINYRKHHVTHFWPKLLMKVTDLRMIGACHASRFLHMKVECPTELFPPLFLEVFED
Procedure, shortened: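 TR-UAS-bla-GripTite HEK 293 cells in medium with 2% charcoal/dextran FBS, 0.1 mM NEAA and 1 mM sodium pyruvate were treated with titrated compounds for 18 hrs at 37 C. Beta-lactamase reporter was read with CCF4 dye (ex 405, em 460/530 nm); EC50 from Hill fits.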

[23] = target: Cytochrome P450 3A4 (Homo sapiens) (UniProt P08684); assay: qHTS Assay for Activators of Cytochrome P450 3A4 (AID 885; active = well fitted curve in the direction sought with a large enough effect; an effect the other way counts as inactive or inconclusive; also: nearly all actives have a fitted effect of over 65% in size)
Sequence of Cytochrome P450 3A4 (Homo sapiens) (P08684 whole entry, looked up): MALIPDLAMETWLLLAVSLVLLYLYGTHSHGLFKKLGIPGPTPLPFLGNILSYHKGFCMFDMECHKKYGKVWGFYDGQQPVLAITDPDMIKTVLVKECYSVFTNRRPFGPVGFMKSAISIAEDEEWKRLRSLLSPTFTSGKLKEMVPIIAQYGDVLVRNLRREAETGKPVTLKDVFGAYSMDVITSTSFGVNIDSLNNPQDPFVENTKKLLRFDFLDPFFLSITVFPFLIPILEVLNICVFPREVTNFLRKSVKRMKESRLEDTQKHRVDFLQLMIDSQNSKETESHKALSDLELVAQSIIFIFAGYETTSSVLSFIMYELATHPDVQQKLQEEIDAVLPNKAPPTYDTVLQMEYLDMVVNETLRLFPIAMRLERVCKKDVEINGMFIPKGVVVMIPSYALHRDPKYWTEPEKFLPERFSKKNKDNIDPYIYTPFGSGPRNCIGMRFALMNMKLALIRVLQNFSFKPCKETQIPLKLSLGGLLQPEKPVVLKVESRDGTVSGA
Procedure, shortened: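 20nM CYP3A4 + 25uM Luciferin-PPXE (=KM), 200mM KPO4; cpd 10 min RT; NADPH regen, 60 min RT; stop w/ detection buffer, 20 min; luminescence. Normalized to 57 uM ketoconazole.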

[24] = target: Peroxisome proliferator-activated receptor delta (Homo sapiens) (UniProt Q03181); assay: qHTS assay for small molecule agonists of peroxisome proliferator-activated receptor delta signaling (AID 588534);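 also: 0% = DMSO basal wells and 100% = positive control agonist at 10 µM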
Procedure, shortened: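 Reporter cells were plated and held 5 hrs at 37 C before compounds were added. After 18 hrs at 37 C, CCF4 dye was loaded for 2 hrs at RT and fluorescence measured.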

[25] = qHTS assay for small molecule activators of the p53 signaling pathway (AID 651743; active = well fitted activation curve with a large enough effect in the signal ratio, not every such curve was filed as active; the % refers to the signal ratio; also: potency is read from the fitted curve at half-maximal effect; as to activation: series mostly up to about 92 µM; % of control where 0% means no effect); conditions: HCT-116 p53RE-bla, beta-lactamase FRET ratio, 16 h; activation: stronger effect = higher value
Procedure, shortened: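 Screen for p53 pathway agonists uses stably transfected p53RE-bla HCT-116 cells, 4,000 per well, treated 16 h at 37 C with compounds in DMSO.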

[26] = qHTS assay for small molecule activators of the nuclear factor-kappa B (NF-kB) signaling pathway (AID 651749; active = well fitted activation curve with a large enough effect in the signal ratio; the % refers to the signal ratio; also: series mostly up to about 77 µM; % of control where 0% means no effect); conditions: NF-kB-bla ME-180 cells, beta-lactamase FRET ratio, 16 h; activation: stronger effect = higher value
Procedure, shortened: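 Stably transfected ME-180 line; NF-kB response element upstream of beta-lactamase. Treatment: compound or DMSO, 16 hr. Detection: fluorescent FRET substrate.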

[27] = MultiTox-Fluor Cytotoxicity Assay - LYMP1-001 - Live Cells (AID 947; active = well fitted curve in the direction sought with a large enough effect; an effect the other way counts as inactive or inconclusive;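 also: 0% = DMSO only and full inhibition = tetraoctylammonium bromide control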)
[28] = qHTS assay for small molecule agonists of the antioxidant response element (ARE) signaling pathway (AID 651741; active = well fitted activation curve with a large enough effect in the signal ratio; the % refers to the signal ratio; also: potency is read from the fitted curve at half-maximal effect)
Procedure, shortened: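 Seeding 2,000 ARE-bla HepG2 cells per well preceded a 5 h incubation at 37 C/5% CO2 and a 16 h compound exposure at 37 C. Beta-lactamase reporter activity was then quantified by fluorescence after 2 h with LiveBLAzer B/G FRET substrate.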

[29] = target: Nuclear receptor ROR-gamma (Homo sapiens) (UniProt P51449); assay: qHTS assay for small molecule antagonists of the retinoid-related orphan receptor gamma (ROR-gamma) signaling pathway (AID 651802; active = well fitted curve in the direction sought with a large enough effect; an effect the other way counts as inactive or inconclusive;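 also: CHO cells with doxycycline-induced ROR-gamma expression; luciferase reporter luminescence driven by ROR response element; series mostly up to about 92 µM; % is scaled to controls: 0 for no effect and ±100 for the full control effect; nearly all actives have a fitted effect of over 60% in size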)
Procedure, shortened: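 Antagonism is scored as a fall in luminescence from a RORE-luciferase reporter in CHO cells expressing ROR under a TET-inducible promoter, measured 16hr after doxycycline induction in the presence of compound.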

[CH3][Sn]([Cl])([Cl])[Cl]
-11%: max response [11]
-4.62%: max response [3]
-11.9%: max response [9]
inactive: activation [1] -3.55% | Potency [2] | Potency [4] | Potency [5] | Potency [6] | Potency [7] | outcome [8] | Potency [10] | max response [12] -14.8% | max response [13] 0.635% | Potency [14] | max response [15] -16% | max response [16] -18.6% | Potency [17] | max response [18] -7.26% | outcome [19]

Oc1ccc2ccccc2c1N=Nc1ccccc1
active: Potency [21] 14.1 µM
inactive: activation [20] 3.78%

CCOC(=O)[C@H](C)Oc1ccc(Oc2nc3ccc(Cl)cc3o2)cc1
inactive: activation [20] -2.5% | Potency [22]

CCCCC(CC)COP(=O)(OCC(CC)CCCC)OCC(CC)CCCC (stereo unspecified)
inactive: Potency [23] | activation [20] -0.972% | outcome [24]

CCc1nn(C)c(C(=O)NCc2ccc(C(C)(C)C)cc2)c1Cl
inactive: activation [20] 2.45% | outcome [8] | activation [26] 2.69% | activation [21] 6.31% | Potency [14] | max response [16] -25.1%
active: Potency [25] 0.355 µM

CN(C)C=O
2.34% and -5.07% and -17.6%: max response [9]
inactive: Potency [27] | activation [20] -2.96% and -2.36% and -5.04%

CN(c1c(Br)cc(Br)cc1Br)c1c([N+](=O)[O-])cc([N+](=O)[O-])cc1C(F)(F)F
inactive: activation [20] 1.9% | outcome [8] | activation [21] -7.94% | max response [13] -2.57% | Potency [14] | max response [18] -14.1%
-24%: max response [11]
active: Potency [12] 8.91 µM | Potency [28] 5.45 µM | Potency [16] 39.8 µM | Potency [17] 7.08 µM

Cc1cc(C)c(N)cc1C
inactive: Potency [23] | activation [20] -1.7% | Potency [29]

CN(C)c1ccc(C(=O)c2ccc(N(C)C)cc2)cc1
active: Potency [21] 5.01 µM
inactive: activation [20] -3.55% | Potency [5] | outcome [8] | Potency [22] | activation [26] 1.06% | max response [13] -1.25% | max response [15] -12.9% | Potency [17]

c1ccc2c(c1)ccc1c3ccccc3ccc21
active: Potency [21] 11.2 µM
inactive: activation [20] -1.28% | outcome [24]

CCOP(=S)(OCC)OC(Cl)C(Cl)(Cl)Cl (stereo unspecified)
-12.5%: max response [11]
inactive: activation [1] 11.6% | Potency [2] | outcome [24] | Potency [5] | Potency [6] | Potency [7] | outcome [8] | Potency [22] | max response [12] -15% | activation [25] -0.781% | activation [26] 0.0553% | activation [21] 0.044% | max response [13] -1.33% | Potency [14] | max response [16] -12.8% | Potency [17] | max response [18] 0.487% | outcome [19]
